# Compound activity (PubChem BioAssay)
# RGS4-Gao reg – modulates binding of RGS4 to human Galphao; AID 1415; 220,000 tested, 0.33% active; Multiplexed bead flow cytometry; actives lie on both sides; binding response (% of control), % at 10 µM; in the data active = binding response below about 49% or above about 150%; inactive = in between;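 also: fluorescent Galphao activated with aluminum fluoride binding bead-coupled RGS4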
# Target sequence (P09471 whole entry, looked up): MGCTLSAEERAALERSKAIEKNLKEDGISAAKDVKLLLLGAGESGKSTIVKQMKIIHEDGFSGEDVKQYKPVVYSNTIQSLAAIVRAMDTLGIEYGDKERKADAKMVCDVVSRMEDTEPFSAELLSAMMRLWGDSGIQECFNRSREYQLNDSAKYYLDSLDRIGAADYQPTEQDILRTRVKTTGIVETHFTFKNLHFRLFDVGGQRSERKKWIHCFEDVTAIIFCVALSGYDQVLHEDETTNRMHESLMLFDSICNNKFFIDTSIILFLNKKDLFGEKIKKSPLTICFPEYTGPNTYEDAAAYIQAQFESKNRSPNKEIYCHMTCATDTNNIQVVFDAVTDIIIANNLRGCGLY
# GSH bead fluor – compound fluoresces at 488/530 nm on GSH beads | GSH beads flow cytometry, compound fluorescence 488/530 nm; stronger effect = higher value | fluorescence (KMESF) at 10 µM | 190,000 tested, 0.25% active; in the data active = fluorescence above about 89;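 also: glutathione beads carrying GST-tagged Bcl family fusion proteins plus one bare bead set; values are compound well signal with DMSO vehicle wells as background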
# RGS7-Gao – regulators of human RGS7-Galphao interaction. 220,000 tested, 0.35% active. P09471. Multiplexed bead flow cytometry, RGS7-Galphao binding; actives lie on both sides. binding response (% of control), % at 10 µM; in the data active = binding response below about 49% or above about 150%; inconclusive = no clear call, values can overlap the other calls; inactive = in between;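 also: fluorescent Galphao held in activated GDP-AlF4 state binding bead-coupled RGS7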
# RGS16-Gao – regulators of human RGS16-Galphao interaction; O15492+P09471; bead-based flow cytometry RGS16-Galphao binding, fluorescence; actives lie on both sides; binding response (% of control), % at 10 µM; 220,000 tested, 0.38% active;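 also: Galphao activated by GDP with aluminum fluoride before binding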
# RGS8-Gao – regulators of human RGS8-Galphao interaction. multiplexed bead flow cytometry, RGS8-Galphao binding; actives lie on both sides. response (percent of control binding), % at 10 µM. 220,000 tested, 0.34% active; in the data active = response below about 60% or above about 140%; inactive = in between;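 also: Galphao activated as the GDP aluminium fluoride complex binding bead-coupled RGS8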
# Avidin bead fluor – avidin bead compound fluorescence profile; Avidin beads, compound fluorescence 488/530 nm, flow cytometry; stronger effect = higher value; 220,000 tested, 0.38% active; fluorescence (KMESF) at 10 µM; in the data active = fluorescence above about 47
# RGS4-Gao HTS – regulators of human RGS4-Galphao interaction | shares compounds with RGS16-Gao | multiplexed bead flow cytometry, RGS–Galpha-o binding | RGS4–Galpha-o binding response, % at 10 µM | 1,600 tested, 99% active | AID 1504;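 also: fluorescently labeled Galpha-o bound to GDP with aluminium fluoride binding biotinylated RGS beads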
# Biotin-avidin – interferes with biotinylated probe binding to avidin beads; 1,700 tested, under 10 active; streptavidin beads, fluorescein-biotin binding, flow cytometry; shares compounds with RGS16-Gao; inhibition, % at 10 µM;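 active = inhibition above 50%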;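 also: median green fluorescence of gated singlet beads compared with DMSO control wells; 0% = DMSO wells and 100% = complete loss of bead fluorescence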
# RGS8-Gao single – RGS8-Galphao interaction regulation, single point confirmation. shares compounds with RGS16-Gao. bead-based flow cytometry RGS8-Galphao binding, fluorescence; actives lie on both sides. binding response (% of control), % at 10 µM. 1,700 tested, 3% active; in the data active = binding response below about 72% or above about 130%; inactive = in between;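 also: Galphao activated as GDP AlF4 complex before binding bead RGS8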
# RGS7-Gao single – confirmation of regulators of human RGS7-Galphao interaction. response (percent of control binding), % at 10 µM. 1,700 tested, 7.8% active. shares compounds with RGS16-Gao. bead-based flow cytometry RGS7-Galphao binding; actives lie on both sides; in the data active = response below about 75% or above about 130%; inactive = in between;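 also: fluorescent Galphao activated with GDP and aluminum fluoride binding bead-coupled RGS7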
# RGS16-Gao conf – RGS16-Galphao interaction regulation, single point confirmation. shares compounds with RGS16-Gao. bead-based flow cytometry, RGS16-Galphao binding; actives lie on both sides. response (% of control binding), % at 10 µM. 1,700 tested, 4% active; in the data active = response below about 74% or above about 130%; inactive = in between;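 also: Galphao activated as the GDP aluminium fluoride complex binding bead-coupled RGS16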
# RGS4-Gao single – RGS4-Galphao interaction regulation, single point confirmation | shares compounds with RGS16-Gao | RGS4-Galphao binding, multiplexed bead flow cytometry; actives lie on both sides | binding response (% of control), % at 10 µM | 1,700 tested, 4% active | AID 1840; in the data active = binding response below about 74% or above about 130%; inactive = in between
# RGS19-Gao single – RGS19-Galphao interaction regulation, single point confirmation | bead-based flow cytometry RGS19-Galphao binding; actives lie on both sides | response (percent of control binding), % at 10 µM | shares compounds with RGS16-Gao | 1,700 tested, 5% active; in the data active = response below about 50% or above about 160%; inactive = in between;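 also: 100% = no compound control and 0% = blank background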
# Target sequence (P09471 whole entry, looked up): as above
# Target sequence (P49795 whole entry, looked up): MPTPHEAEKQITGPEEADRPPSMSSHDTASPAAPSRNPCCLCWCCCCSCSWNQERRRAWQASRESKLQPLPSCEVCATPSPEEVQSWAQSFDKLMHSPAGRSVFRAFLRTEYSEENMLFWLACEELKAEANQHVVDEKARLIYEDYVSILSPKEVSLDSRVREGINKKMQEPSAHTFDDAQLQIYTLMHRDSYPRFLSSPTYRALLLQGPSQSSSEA
# Numbers without * were called inactive; ? = inconclusive; / = not tested or not shown; [ ] = dose if it differs, or a comment. A selection: hits, their analogues and other compounds. The true share with any hit is near 1.2%. Unless noted, no rule for the calls is given here.
SMILES,RGS4-Gao reg,GSH bead fluor,RGS7-Gao,RGS16-Gao,RGS8-Gao,Avidin bead fluor,Biotin-avidin,RGS8-Gao single,RGS7-Gao single,RGS16-Gao conf,RGS4-Gao single,RGS19-Gao single,others
Cc1ccc(Cn2nnc3c(=O)[nH]c(C4CCCN(S(=O)(=O)c5ccccc5)C4)nc32)cc1 (stereo unspecified),73,19,80,-107*,73,9,0,105,99,107,105,109,RGS4-Gao HTS=73*
CCOc1ccc(NC(=O)CSC(N)=O)cc1,100,43,106,243,163*[activator],5,1,103,90,100,95,91,RGS4-Gao HTS=100*
Cc1ccc(NC(=O)CSCC#N)cc1,90,5,91,93,93,8,/,/,/,/,/,/,
COCCCNC(=O)Cn1cc2c(n1)CCCCC2,98,16,101,104,99,5,/,/,/,/,/,/,
Cc1cccc(Oc2ccc(Cl)cc2N)c1,96,13,99,67,94,16,/,/,/,/,/,/,
Cn1c(=O)n(Cc2ccc(Cl)cc2)c(=O)c2c1nc1n2CCN1Cc1ccco1,101,3,100,104,99,8,/,/,/,/,/,/,
Cc1ccc(NC(=S)N(CCCN2CCCC2)Cc2cccn2Cc2ccc(Cl)cc2)cc1Cl,150,9,165*[activator],113,117,13,1,104,103,97,103,98,RGS4-Gao HTS=150*
NC(=O)NC(=O)COC(=O)c1ccccc1OCc1ccc(F)cc1,40*,/,?,40,55*,1,-8,114,117,112,114,113,
CCCCN(C)C1=CC2=CC(=C(C#N)C#N)CCC2CC1 (stereo unspecified),147,57,164*[activator],167,106,68*,1,112,206*[activator],157*[activator],154*[activator],293*[activator],RGS4-Gao HTS=147*
CCOC(=O)COc1nc(-c2ccccc2)cc(-c2ccco2)c1C#N,105,/,?,101,101,26,/,/,/,/,/,/,
CCOc1cc(-c2nc(C)c(C(C)=O)n2O)ccc1OCC(=O)Nc1ccc(F)cc1,110,10,158*[activator],114,103,64*,-1,93,90,92,101,77,RGS4-Gao HTS=110*
CN(Cc1ccc(F)cc1)Cc1nc(-c2cnccn2)no1,96,14,104,91,95,5,/,/,/,/,/,/,
COc1cccc(C(=O)NCCOc2cc(C)cc(C)c2)c1,91,7,98,56,81,3,-1,101,95,100,98,119,
C[n+]1cccc(C(=O)NCC2CCCO2)c1 (stereo unspecified),117,12,112,308*[activator],147*[activator],6,0,99,101,100,101,98,RGS4-Gao HTS=117*
COc1ccccc1C(CC(=O)Nc1ccc(C)c(C)c1)c1ccc(OC(C)C)cc1 (stereo unspecified),115,17,118,197*[activator],128,6,2,99,90,96,96,61,RGS4-Gao HTS=115*
O=C(CCCNS(=O)(=O)c1ccc(Cl)c(Cl)c1)NCCc1ccccn1,145,13,157*[activator],145,143*[activator],12,0,98,101,100,97,98,RGS4-Gao HTS=145*
COc1ccccc1OCCOCCOc1ccc(C)cc1Br,89,10,89,22*,80,7,-2,101,98,100,101,96,RGS4-Gao HTS=89*
CSC1=NCCN1C(=O)c1c(-c2c(F)cccc2Cl)noc1C,99,/,?,101,103,5,/,/,/,/,/,/,
COCC(=O)Nc1cc(Cl)c(OC)cc1OC,99,11,97,106,100,5,/,/,/,/,/,/,
CC(NC(=O)c1ccc(S(=O)(=O)C(F)F)cc1)c1ccccc1 (stereo unspecified),102,14,?,101,100,8,/,/,/,/,/,/,
CSc1snc(SCC(N)=O)c1C#N,102,15,98,104,100,8,/,/,/,/,/,/,
CC(=O)Oc1ccccc1N1C(=O)c2ccc(C(=O)O)cc2C1=O,96,45,94,33,91,3,/,/,/,/,/,/,
COc1c(C(CC(C)C)OC(C)=O)ccc2c1C(=O)OCc1cc(C)cc(O)c1O2 (stereo unspecified),83,/,?,81,97,7,/,/,/,/,/,/,
COc1cc2c(cc1OC)CN(CC(=O)Nc1ccc(Cl)c(S(=O)(=O)N(C)C)c1)CC2,93,74,99,87,98,11,/,/,/,/,/,/,
COc1ccc(Cl)cc1S(=O)(=O)N1CCN(C)CC1,101,22,103,107,100,8,/,/,/,/,/,/,
SMILES,RGS4-Gao reg,GSH bead fluor,RGS7-Gao,RGS16-Gao,RGS8-Gao,Avidin bead fluor,Biotin-avidin,RGS8-Gao single,RGS7-Gao single,RGS16-Gao conf,RGS4-Gao single,RGS19-Gao single,others
Cc1ccc(CNC(=O)Cn2cccc2C(=O)c2ccccc2)cc1,102,42,119,/,/,/,-2,101,94,100,100,93,
CN(CC1CCOCC1)C(=O)CC1C(=O)NCCN1CC1CCCCC1 (stereo unspecified),95,11,100,96,98,10,/,/,/,/,/,/,
COc1ccccc1OCCCOc1ccc(C)cc1Br,102,16,102,114,106,3,/,/,/,/,/,/,
COCCNC(=O)/C(C#N)=C/c1ccc(-c2ccc(S(=O)(=O)N3CCOCC3)cc2)o1,79,6,84,-1.2*,74,5,2,98,116,103,108,121,RGS4-Gao HTS=79*
COc1ccc(-c2[nH]ncc2CN(C)CCN2CCOCC2)cc1F,-6.3*,15,-15*,-4.7*,6.9*,-2,-2,91,81,87,87,84,
O=C(NCc1ccccc1Cl)C(=O)c1c[nH]c2ccccc12,100,12,105,98,102,11,/,/,/,/,/,/,
CN(C)C(=S)Nc1ccc2c(c1)OCCO2,40*,/,?,46,69,4,0,100,97,101,101,112,
